This passage reports inhibition results from PubChem BioAssay AID1259354 (Paczesny and Yang Labs, IUPUI and University of Michigan, 2018).

In general, inhibition refers to the percentage by which the read-out fell short of the control.

“And” between values parts separate entries of the source, which are not always exact repeats. Identical values can stand only once. The whole screen tested about 78,000 compounds, of which about 1,800 (2.3%) were called active. Inconclusive results (about 27%) are left out. Cut-off read from the data, not from the text of the source: active = inhibition above about 30%; inconclusive = mostly about 10% to 28%; inactive = weaker than that. The list comes from a sample in which actives are over-represented; it also holds similar structures and randomly drawn compounds.

The target of the assay is Interleukin-1 receptor-like 1 (Homo sapiens) (UniProt Q01638). As to the kind of experiment: blocks human ST2 binding to IL-33, primary screen, biochemical, AlphaLISA (AID 1259354). Conditions: AlphaLISA ST2-Fc/biotin-IL-33 interaction, 1 h; at 17 µM, hits give high values. For orientation: In Alpha technology, singlet oxygen from a donor bead excites a nearby acceptor bead.
Sequence of Interleukin-1 receptor-like 1 (Homo sapiens) (Q01638 whole entry, looked up): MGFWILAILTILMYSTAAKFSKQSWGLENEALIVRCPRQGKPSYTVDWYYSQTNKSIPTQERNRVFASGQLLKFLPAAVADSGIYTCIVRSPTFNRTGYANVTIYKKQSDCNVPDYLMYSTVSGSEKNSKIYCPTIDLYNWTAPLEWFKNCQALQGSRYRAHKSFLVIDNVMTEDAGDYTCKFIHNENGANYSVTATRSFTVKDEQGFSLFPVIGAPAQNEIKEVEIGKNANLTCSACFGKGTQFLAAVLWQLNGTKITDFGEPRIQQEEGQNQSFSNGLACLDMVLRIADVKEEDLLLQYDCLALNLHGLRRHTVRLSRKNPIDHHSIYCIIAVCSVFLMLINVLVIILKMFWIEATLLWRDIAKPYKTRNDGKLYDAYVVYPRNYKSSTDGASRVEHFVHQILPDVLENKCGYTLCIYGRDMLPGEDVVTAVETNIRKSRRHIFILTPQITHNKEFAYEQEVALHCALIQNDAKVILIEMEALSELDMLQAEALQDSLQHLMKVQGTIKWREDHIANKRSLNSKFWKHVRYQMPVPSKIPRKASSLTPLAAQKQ
Turning to `O=[N+]([O-])c1ccc(O)c(C=Nc2ccc3oc(-c4ccccc4)nc3c2)c1`, the inhibition result was “inactive”. Next, `CCCC(=O)c1c(OC)cc(O)c(CC)c1O`: “inactive”; `CCN(CC)S(=O)(=O)c1ccc(C(=O)Nc2nnc(-c3cc(OC)cc(OC)c3)o2)cc1`: “inactive”; `N#CC(c1ccco1)N1CCN(C(C#N)c2ccco2)CC1` (stereo unspecified): “inactive”. Next, `O=[N+]([O-])c1cc(Cl)ccc1N1CCCNCC1`: “inactive”; `O=c1nc2cc3[nH]c4c(=O)c5ccccc5c4[nH]c3cc2n1`: 46% (active); `CCC(C)(C)C1CCc2c(sc(NC(=O)c3cc(OC)c(OC)c(OC)c3)c2C(N)=O)C1` (stereo unspecified): “inactive”. Next, `CCc1ccc(CNC(=O)c2cc3cc4ccc(OC)cc4nc3o2)cc1`: “inactive”; `CCSc1nnc(NC(=O)Nc2ccc(Cl)cc2)s1`: “inactive”; `Cc1ccccc1CC1(C(=O)O)CCCN(c2cc(C3CC3)ncn2)C1` (stereo unspecified): “inactive”.

Consider `O=C1NC(=O)/C(=C\c2ccc(-c3cccc(Cl)c3)o2)S1`, for which the inhibition result was “inactive”.

Consider `O=c1c2c(nc(SCc3ccccc3)n1-c1ccc(Br)cc1)CCS2`, for which the inhibition entry is “inactive”.

For `CN1CCCC2(CC1)CCN(C(=O)c1cc3ccccc3n(C)c1=O)CC2`, the inhibition entry was “inactive”. As for `Clc1cccc(CN2CCN(c3ccccn3)CC2)c1`, the inhibition result was “inactive”. Next, `CC1CCN(S(=O)(=O)c2ccc(Cl)c(S(=O)(=O)N3CCC(C)CC3)c2)CC1`: “inactive”. Next, `Cn1c(=O)cc(SCC(=O)N2CCN(C(=O)c3ccco3)CC2)c2ccccc21`: “inactive”; `CCc1cccc(NS(=O)(=O)c2cc(Br)cc3c2N(C(C)=O)C(C)C3)c1` (stereo unspecified): “inactive”.

In the case of `Cc1ccc(-c2cc(N3CCN(S(=O)(=O)c4cc(C)c(C)cc4C)CC3)ncn2)cc1`, the inhibition entry is “inactive”. Next, `O=C(O)c1ccc(C(=O)c2ccc([N+](=O)[O-])cc2)cc1`: “inactive”; `N#C/C(=C/c1ccc2c(c1)OCO2)c1nc(-c2cccc(Br)c2)cs1`: 30% (active); `COc1ccc(Br)cc1C(=O)Nc1cccc(Cl)c1`: “inactive”. The value for `COc1ccc(-c2csc(=Nc3ccccc3)n2C)cc1` was 59% (active) and 52% (active). As for `COc1ccc(C2CC(c3ccc(C)cc3)Nc3ncnn32)cc1` (stereo unspecified), the inhibition entry was “inactive”.

As to `O=C1CCCc2oc3c(Cl)cc(NS(=O)(=O)c4cccc5ccccc45)cc3c21`, the inhibition entry is “inactive”. Next, `CCc1c(-c2ccccc2)nc2ccccc2c1C(=O)NCC1CCCO1` (stereo unspecified): “inactive”; `COc1ccc(CCNS(=O)(=O)c2cccc3cccnc23)cc1OC`: “inactive”. The value for `O=[N+]([O-])c1cnc(N2CCN(Cc3ccccc3)CC2)c([N+](=O)[O-])c1` was 30% (active). For the compound `CC1=Nc2c(ccc3cccnc23)C1(C)C`, the inhibition is 36% (active).

For `O=C(C1CCCN(Cc2c[nH]c3ccccc23)C1)N1CCCCCC1` (stereo unspecified), the inhibition entry is “inactive”.

Regarding `COc1cc2c(C(=O)N3CCCC3)cn(C)c(=O)c2cc1OC`, the inhibition entry was “inactive”. Next, `N/C(=N/OC(=O)c1ccc2c(c1)OCO2)c1ccc(Cl)cc1`: “inactive”. The value for `COc1ccccc1C(=O)Nc1ccc2c(c1)NC(=O)CC2c1ncc[nH]1` (stereo unspecified) was “inactive”.

Consider `O=C(CN1C(=O)/C(=C\c2ccc(C(F)(F)F)cc2)Sc2ccccc21)NCC1CCCO1` (stereo unspecified), for which the inhibition was 30% (active). Next, `NC(=O)c1c(NC(=O)c2cc(=O)c3ccccc3o2)sc2c1CCCCC2`: “inactive”. In the case of `Cc1cc2oc(=O)cc(CN(C)C(C)c3ccon3)c2cc1C` (stereo unspecified), the inhibition result was “inactive”. `CC(C(=O)NC1CC1)N1CCc2[nH]nc(C(c3ccccc3)c3ccccc3)c2C1` (stereo unspecified): the inhibition is 97% (active). The value for `O=C(CN1CCCCC1)N1c2ccccc2Sc2ccc(C(F)(F)F)cc21` was “inactive”. The value for `O=S(=O)(c1ccc(Oc2ccc(Cl)cc2)cc1)c1ccc(Oc2ccc(Cl)cc2)cc1` was “inactive”; that for `CS(=O)(=O)n1nnc2ccccc21` was “inactive”.

In the case of `COc1ccc(Cl)cc1NC(=O)c1nn(-c2ccc(Cl)cc2)c(=O)c2ccccc12`, the inhibition entry was “inactive”. The value for `Cn1c(CC2CCNCC2)nnc1SCCOc1ccc(Cl)cc1` was “inactive”; that for `CCn1c(=O)cc(O)c2ccccc21` was 85% (active). Next, `NC(=O)Cn1cnc2c(cnn2-c2ccc(F)cc2)c1=O`: “inactive”; `c1ccc(-c2csc3ncnc(N4CCCCC4)c23)cc1`: “inactive”; `CC(c1cccs1)N(C)Cc1ccc(C#CC(C)(C)O)s1` (stereo unspecified): “inactive”.

As to `COc1ccc(C2NC(=O)N(C)C(C)=C2[N+](=O)[O-])cc1` (stereo unspecified), the inhibition entry was “inactive”. Consider `O=C(Nc1ccc2c(c1)OCO2)C1CCN(S(=O)(=O)c2ccc(F)cc2)CC1`, for which the inhibition result was “inactive”.

`COCCO[C@H]1[C@H](NC(=O)C(C)C)c2ccccc2C12CCN(C(=O)c1cc(C(C)C)on1)CC2`: the inhibition result is “inactive”. Next, `CNc1nc2c(C)cccn2c(=O)c1C=Nc1ccc(OC)cc1`: 98% (active); `COc1ccc(C2C(C(=O)N3CCC(C)CC3)c3cc(OC)c(OC)cc3C(=O)N2C)cc1` (stereo unspecified): “inactive”; `Cc1ccncc1C(=O)N1CCC(=O)N(CC2CC2)C(C(C)C)C1` (stereo unspecified): “inactive”. For `CN(Cc1ccccc1)C(=O)c1cc(-c2ccc(Cl)cc2)on1`, the inhibition result is “inactive”.

With `COc1cccc(N2CCN(S(=O)(=O)c3ccc4c(c3)c(=O)n(C)c(=O)n4C)CC2)c1`, the inhibition result was “inactive”. For `Cc1ccc(NC(=O)c2ccc(Br)o2)c(C)c1`, the inhibition entry is “inactive”. Next, `CCOCCCNC(=O)c1oc2ccc(S(=O)(=O)N3CCC(C)CC3)cc2c1C`: “inactive”; `COc1ccc(-c2csc(/C(C#N)=C\c3cccnc3)n2)cc1`: 31% (active); `O=C(O)c1cccc(N=Cc2nc(-c3ccc(Br)cc3)oc2O)c1`: “inactive”.

Turning to `CN(C)CC1(O)CCCN(C(=O)c2ccc(-n3ccnc3)cc2)CC1` (stereo unspecified), the inhibition entry was “inactive”. For `CCOc1ccc(S(=O)(=O)Nc2ccccc2C)c2cccnc12`, the inhibition result is “inactive”. With `COc1ccc(S(=O)(=O)Nc2c(C)n(C)n(-c3ccccc3)c2=O)cc1`, the inhibition result was “inactive”.

`O=c1c2c(nc(SCc3ccccc3F)n1-c1ccccc1)CCS2`: the inhibition entry was “inactive”. Next, `Brc1ccc(CSc2cccc3cccnc23)cc1`: “inactive”; `CCOc1ccc(NC(=O)C2CCN(S(=O)(=O)c3ccc(OC)c(OC)c3)CC2)cc1`: “inactive”; `CCc1nc(C)ccc1OCC(=O)N1CCC2(CN(C)C(=O)O2)C1` (stereo unspecified): 30% (active). Next, `CCN(CC)C(=O)Cn1cnc2sc(C(=O)Nc3cccc(C(F)(F)F)c3)c(C)c2c1=O`: “inactive”.

Regarding `Cc1ccc(-c2noc(CCC(=O)N(C)c3cc(Cl)ccc3C)n2)cc1`, the inhibition entry was “inactive”. Next, `Cc1nn(C(=O)/C=C/c2ccccc2)c(C)c1Sc1ccccc1`: 39% (active).

For `COCc1cc(CNC(=O)c2csc3c2CCCC3)[nH]n1`, the inhibition entry was “inactive”. The value for `O=C(CN1C(=O)CC(c2ccccc2)Sc2ccccc21)NCc1ccco1` (stereo unspecified) was “inactive”; that for `CC(=O)c1ccc(NC(=O)CCC2CCCCC2)cc1` was “inactive”; that for `CCNc1nc(NCC)n2c(SCC(=O)c3ccc(C(C)(C)C)cc3)nnc2n1` was 36% (active). Next, `c1cc(-c2nc3ccncc3[nH]2)ccn1`: “inactive”; `O=C(Nc1ccc([N+](=O)[O-])cc1Br)c1cncc(Br)c1`: 47% (active); `CC1CCN(c2ccc(C(=O)O)cc2[N+](=O)[O-])CC1`: “inactive”.

With `O=C(c1ccccc1Cl)N1CCCCC1`, the inhibition result was “inactive”. Take `COc1ccc(-c2oc3ncn(Cc4ccco4)c(=N)c3c2-c2ccc(OC)cc2)cc1`: the inhibition was 31% (active). The value for `Cc1ccc(C(=O)N2N=C(c3ccccc3)CC2c2ccccc2)cc1` (stereo unspecified) was “inactive”. The value for `COc1ccc(Nc2ccn(-c3nc(-c4ccccc4)oc3-c3ccccc3)c(=O)n2)cc1` was “inactive”. Next, `O=C(Cn1c2ccccc2c(=O)c2ccccc21)Nc1ccccc1Cl`: “inactive”.

As to `COc1cc(NS(=O)(=O)c2ccc3c(c2)CCN3C(=O)C2CC2)cc(OC)c1`, the inhibition entry is “inactive”.

Take `O=C(CCN1C(=O)c2ccccc2C1=O)Nc1cccc(C(F)(F)F)c1`: the inhibition result is “inactive”.
